RN4220 kill – S. aureus RN4220 growth inhibition. AID 1259311. 0.33% of 330,000 active. inhibition, % (concentration not given with the values). OD600, 16 h; in the data active = inhibition above about 85%
Vc quorum ag – inducers of Vibrio cholerae quorum light production without autoinducers; V. cholerae BH1578 lux reporter, luminescence, 6 h; AID 588436; activation, % at 18.7 µM; 0.16% of 350,000 active; in the data active = activation mostly above about 9.7%, no sharp cut-off; inconclusive = no clear call, values can overlap the other calls; inactive = mostly below about 3.7%
PfHsp40 rescue – compounds rescuing yeast from Plasmodium falciparum HSP40 toxicity; growth rescue, % at 12.5 µM; AID 504582; 0.68% of 340,000 active; S. cerevisiae expressing PfHsp40, growth rescue, ATP luminescence; in the data active = growth rescue above about 28%, passing the limit was not always enough; inconclusive = no clear call, values can overlap the other calls;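 also: yeast W303a lacking pdr1 and pdr3 grown in galactose medium; growth measured after three days at 30 °C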
Mtb hypoxia rep – Mtb hypoxia fluorescent reporter inhibition | M. tuberculosis hypoxia-regulated fluorescent reporter, fluorescence | fluorescence inhibition, % (concentration not given with the values) | 0.1% of 300,000 active | AID 1159583; in the data active = fluorescence inhibition mostly above about 23%, no sharp cut-off; inactive = mostly below about 17%
CCHFV vOTU inh – blocks the CCHF virus ovarian tumor domain protease; 0.55% of 370,000 active; CCHFV vOTU protease, Pep-AMC fluorescence; AID 651958; inhibition, % at 11.5 µM; in the data active = inhibition above about 30%
ugtP null kill – growth inhibition of S. aureus ugtP deletion strain | S. aureus RN4220 ugtP deletion, OD600 growth, 16 h | 0.54% of 330,000 active | growth inhibition, % (concentration not given with the values); in the data active = growth inhibition above about 68%
Hits are given with their value; n = inactive; u = inconclusive; x = no result shown; ! = a repeat was not active. Shown are actives, neighbours in structure and some others; about 1.7% of the full set was active somewhere.

SMILES	RN4220 kill	Vc quorum ag	PfHsp40 rescue	Mtb hypoxia rep	CCHFV vOTU inh	ugtP null kill
CCOC(=O)/C(C#N)=C/C=C1\C=Cc2ccccc2N1CC	n	n	u	43	n	n
COc1ccc(-c2oc(=O)c3cc(OC)c(OC)cc3c2C=Cc2ccc(OC(C)=O)cc2)cc1	n	x	x	n	x	n
COc1ccc(C=NOCc2ccc(Br)cc2)c(OC)c1	n	x	x	n	x	87
Cc1ccc(NC(=O)C(OC(=O)c2ccc(NC(N)=O)cc2)c2ccccc2)cc1Cl (stereo not given)	100.5	n	n	n	n	99.7
CC(C)CC(NC(=O)c1[nH]cnc1C(=O)NC(Cc1ccccc1)C(=O)OC(C)(C)C)C(=O)OCc1ccccc1 (stereo not given)	n	x	x	n	x	n
OCC#CCSc1nnc(-c2cccc3ccccc23)o1	n	n	n	54	n	n
O=[N+]([O-])c1ccc(-c2ccc(C=NNc3nc(N4CCCCC4)nc(N4CCCCC4)n3)o2)cc1	n	x	x	n	x	n
CCNC(=S)Nc1ccc(C)c(S(=O)(=O)Nc2ccccc2OC)c1	n	n	105.9	n	n	n
CCc1ccccc1N1C(=O)CC(N2CCc3ccccc32)C1=O (stereo not given)	n	n	69.0	n	n	n
Cn1cccc1C=NN1CCN(Cc2cccc3ccccc23)CC1	n	x	x	n	x	n
Cc1cccc(NC(=S)NN=Cc2ccc3c(c2)OCO3)c1	n	x	x	n	x	n
COc1cc(/C=N/NC(=O)c2ccncc2)ccc1OC(C)=O	x	n	n	x	n	x
Cc1nn(-c2ccccc2)c2c1C1(C(=O)N3c4c(cccc41)C(C)CC3(C)C)C(C#N)=C(N)O2 (stereo not given)	96	n	n	n	n	92
CC(=NNc1ncc(Br)cn1)c1ccc([N+](=O)[O-])cc1	n	x	x	n	x	n
O=C1NCC(Cc2cccc3ccccc23)N(CCC23CC4CC(CC(C4)C2)C3)C1=O (stereo not given)	n	x	x	n	x	n
Cc1cc(NC(=S)Nc2ccc(C)c(Cl)c2)n[nH]1	n	n	57.1	n	n	n
CCCCn1c(=O)c(C(=O)NC(C)c2ccccc2)c(O)c2ccccc21 (stereo not given)	n	n	n	n	n	n
COc1ccc(C=Nn2cnnc2SCCO)cc1OC	n	x	x	n	x	n
CCCn1nc(NC(=O)c2cccs2)c2cc3cc(C)ccc3nc21	x	n	48	x	n	x
COc1ccccc1CNS(=O)(=O)c1cc(CN2C(=O)c3cccnc3C2=O)ccc1OC	n	n	n	n	n	n
CC(C)(C)c1ccc(C(=O)NCC(=O)NNC(=O)c2ccccc2O)cc1	n	n	n	n	n	n
CC1=CCC[C@@H]2[C@@](C)(CC/C(C)=C/C(=O)O)[C@H](C)CC[C@@]12C	x	n	58	x	n	x
O=C1OCC(c2ccccc2)=C1c1ccc(S(=O)(=O)N2CCOCC2)s1	n	17	n	n	n	n
O=C(CC=NOCc1ccccc1F)c1cnc(-c2ccc(Cl)cc2)s1	n	x	x	x	x	n
CCNC(=S)N1CCN(c2ccccn2)CC1	n	n	n	n	n	n
SMILES	RN4220 kill	Vc quorum ag	PfHsp40 rescue	Mtb hypoxia rep	CCHFV vOTU inh	ugtP null kill
Cc1ccc(S(=O)(=O)N(CC(=O)NCc2cccs2)c2ccccc2)cc1	n	n	42.3	n	n	n
CCOC(=O)C1=C(O)C(=Cc2cc(C)n(-c3ccc(F)cc3)c2C)N=C1C	n	x	x	n	x	n
Cc1ccc(C(=O)N2CCN3C(=O)c4ccccc4C23c2ccccc2)cc1 (stereo not given)	n	n	n	n	n	n
O=C(CN1C(=O)/C(=C\c2ccco2)SC1=S)Nc1ccc(O)cc1C(=O)O	n	n	n	n	31	n
CCN1C(=O)/C(=C/N(C)C)c2ccccc21	n	n	n	n	n	n
O=C(Nc1ccc(S(=O)(=O)N2CCOCC2)cc1)c1ccc([N+](=O)[O-])s1	n	n	n	38	n	n
Cc1ccc(NC(=O)C2CCCN(S(=O)(=O)c3ccc4c(c3)oc(=O)n4C)C2)nc1 (stereo not given)	n	n	n	n	30	n
C=C(C)C(=O)Nc1cccc(C2=NOC3(C2)CC(C(N)=O)N(C(=O)C2(C)CC2)C3)c1 (stereo not given)	n	x	x	n	x	n
CC(NC(=O)c1nc[nH]c1C(=O)NC(C)c1ccccc1)c1ccccc1 (stereo not given)	n	x	x	n	x	n
O=S(=O)(c1cccc(Cl)c1)N1CCN(S(=O)(=O)c2ccc3c(c2)OCCO3)CC1	n	n	43	n	n	n
CCCCN1CC(=O)N2C(c3ccc(OC)cc3)C3C(=O)N(CC)C(=O)C3[C@]2(Cc2ccccc2)C1=O (stereo not given in full)	n	x	x	n	x	n
CCC(=O)c1ccc(OCC(=O)Nc2nc(-c3cccnc3)cs2)cc1	n	n	n	n	n	n
O=C(CS(=O)c1ccccc1[N+](=O)[O-])Oc1ccc(Br)cc1 (stereo not given)	n	n	67.6	n	n	n
CSCCC(NC(=O)NCCC1=CCCCC1)C(=O)O (stereo not given)	n	x	x	n	x	n
Cc1cc(C(=O)NN=C/C=C/c2cccc([N+](=O)[O-])c2)n[nH]1	n	x	x	n	x	n
Cc1ccc(C)c2c1cc(C)c1nnc(SCC(=O)N3CCCc4ccccc43)n12	n	n	n	n	n	n
COc1cccc(-c2c(-c3cc(OC)cc(OC)c3)n(C)c3ccc(-c4cnc(N5CCOCC5)nc4)cc23)c1	n	n	n	45.2	n	n
CC(=NNC(=S)Nc1ccccc1)c1ccccn1	x	n	x	x	n	x
C[C@@H]1CN([C@H](C)CO)C(=O)c2cc(NC(=O)Nc3ccc(F)cc3)ccc2O[C@H]1CN(C)C(=O)Nc1ccc(C(F)(F)F)cc1	n	n	47	n	x	n
COc1ccc(NC(=O)COC(=O)c2ccc([N+](=O)[O-])o2)cc1Cl	n	n	n	n	n	n
S=C1NC[C@H](Cc2ccccc2)N1CCCCC1CCCCC1	x	n	64	x	n	x
CC(=CC1CCCCC1)C(NC(=O)c1ccc(C(F)(F)F)cc1)c1ccc(-c2ccccc2)cc1 (stereo not given)	n	x	x	n	x	n
COc1ccccc1C(=O)Nc1ccccc1SC(=O)c1ccccc1OC	n	n	n	n	n	89.3
Cc1nn(-c2ccccc2)c2c1C1(C(=O)N(C)c3ccccc31)C(C#N)=C(N)O2 (stereo not given)	n	n	n	n	n	n
CNC(=S)Nc1ccc(-c2nc3ccc(C)cc3s2)cc1	n	n	n	36.7	n	n
SMILES	RN4220 kill	Vc quorum ag	PfHsp40 rescue	Mtb hypoxia rep	CCHFV vOTU inh	ugtP null kill
Cc1ccnc2c1ccc1c(C)ccnc12	n	n	82	x	x	n
CCN1/C(=C/C(C)=C/c2sc3ccccc3[n+]2CC)Sc2ccccc21	100	n	n	x	n	99
COC(=O)[C@]1(CC(C)C)NC(c2ccc(SC3CCCCC3)cc2)C2C(=O)N(C)C(=O)C21 (stereo not given in full)	n	x	x	n	x	n
O=C(Cc1ccccc1)Nc1nc(-c2ccc(F)c(F)c2)cs1	n	n	n	n	n	n
S=C(Nc1ccccc1Cl)N(Cc1cccnc1)Cc1ccco1	n	n	n	n	n	n
NC(CO)c1nnc(C(CCC(=O)O)NC(=O)C2CCNCC2)o1 (stereo not given)	n	x	x	n	x	n

Compound activity deposited in PubChem by several laboratories.
